# Bioassay records as filed in PubChem BioAssay.
# Rows were chosen to be rich in hits. Some 2.3% of all compounds tested hit in one or more screens of this group.
# UBC13 inh: inhibitors of human UBC13 polyubiquitin chain formation. P61088. 330,000 compounds, 0.47% hits. inhibition, % at 20 µM. TR-FRET. AID 485273; in the data active = inhibition above about 45%, passing the limit was not always enough
# MEKK3 PB1 HTS: modulators (inhibitors or enhancers) of MEK5 binding to human MEKK3 PB1 domain. Q99759. bead-based flow cytometry, Alexa488-MEK5 binding to MEKK3; actives lie on both sides; 0 = blocked by unlabeled MEK5, 100 = vehicle. binding response (% of control), % at 10 µM. 290,000 compounds, 1.4% hits;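 active = binding response more than 3 SD above or below the average of its plate-row segment, actives on both sides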;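 note: Alexa488 bead fluorescence after subtracting the streptavidin-only scavenger bead signal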
# MEKK2 WT-MEK5: raises or lowers MEK5 binding to wildtype human MEKK2 PB1 domain; Q9Y2U5; AID 1531; 290,000 compounds, 1.1% hits; bead flow cytometry, Alexa488-MEK5 binding to MEKK2 WT; actives lie on both sides; binding response (% of control), % at 10 µM; in the data active = binding response below about 67% or above about 130%
# MEKK2mut PB1 HTS: signal of MEK5 binding to mutant human MEKK2 PB1 domain. percent response, % at 10 µM. 290,000 compounds, 0.35% hits. AID 1530. bead flow cytometry, Alexa488-MEK5 binding to MEKK2 mutant; in the data active = percent response above about 24%, passing the limit was not always enough
# MEKK2wt confirm: raises or lowers MEK5 binding to wildtype human MEKK2, retest. shares compounds with MEKK3 PB1 HTS. 5,900 compounds, 2.4% hits. binding response (% of control), % at 10 µM. bead flow cytometry, Alexa488-MEK5 binding to MEKK2 WT; actives lie on both sides; in the data active = binding response below about 16% or above about 210%; inactive = in between
# MEKK2mut confirm: signal of MEK5 binding to mutant human MEKK2, retest; shares compounds with MEKK3 PB1 HTS; percent response, % at 10 µM; AID 1893; 5,900 compounds, 2% hits; bead flow cytometry, Alexa488-MEK5 binding to MEKK2 mutant; in the data active = percent response mostly above about 71%, no sharp cut-off; inactive = mostly below about 38%;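 note: higher means compound restores mutant binding toward wildtype level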
# MEKK3-MEK5 inh: confirmation of inhibitors of MEK5 binding to human MEKK3. shares compounds with MEKK3 PB1 HTS. bead flow cytometry, Alexa488-MEK5 binding to MEKK3; hits give low values. binding response (% of control), % at 10 µM. 5,900 compounds, 1.8% hits;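 active = binding response below 72% of control, or above a set upper limit, though filed actives all read lower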;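 note: 100% = DMSO only wells and 0% = binding blocked by excess unlabeled MEK5; lower values mean stronger disruption of MEK5 binding to MEKK3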
# * = called active by the depositor; · = no result shown; [ ] = remark or other dose.
SMILES,UBC13 inh,MEKK3 PB1 HTS,MEKK2 WT-MEK5,MEKK2mut PB1 HTS,MEKK2wt confirm,MEKK2mut confirm,MEKK3-MEK5 inh
CC[C@@H]1CC=C[C@H]2[C@H]1C(=O)N(Cc1ccccc1)[C@H]2c1ccc2ccccc2c1,-8.5,79.0*[inhibitor],94.0,-7.0,99.0,14.0,102.0
S=C1NCCNC(=S)NCCOCCOCCOCCN1,-17.3,101.0,98.0,-4.0,·,·,·
COc1cc(/C=C(\C#N)C(=O)Nc2ccccc2C(=O)O)cc(Cl)c1OC,-10.9,43.0*[inhibitor],56.0,-17.0,106.0,6.0,106.0
N#Cc1ccccc1NC(=O)c1ccccc1OCC(=O)Nc1ccc2c(c1)oc1ccccc12,-13.5,78.0*[inhibitor],88.0,-11.0,91.0,-33.0,96.0
Cc1ccc(C2CC(=O)N(c3ccc(F)cc3)C3=C2C(=O)CCC3)cc1 (configuration not stated),-4.7,123.0*,120.0,7.0,95.0,-6.0,98.0
COc1ccccc1C(=O)NCCCn1cc(Br)c(C)n1,6.1,122.0,138.0*,14.0,114.0,12.0,107.0
Cc1cc2cc(CNC(=O)c3ccc4c(c3)OCO4)ccc2[nH]1,-11.6,84.0,-9.0*,-5.0,·,·,·
Cc1cccc(C2c3[nH]c4ccccc4c3CCN2Cc2cccn2-c2ncccn2)c1 (configuration not stated),7.9,110.0,149.0*,30.0,109.0,5.0,102.0
Cc1nn(C)c(C)c1NC(=O)COc1ccc(Cl)cc1Br,-5.0,·,·,·,·,·,·
CN1CCN(c2ccc(Cl)cc2NC(=O)/C=C/c2ccc(F)cc2)CC1,18.1,108.0,195.0*,51.0*,185.0,60.0,109.0
CCN(Cc1nc(-c2ccc(OC)c(OC)c2)no1)C(=O)c1ccoc1C,-3.7,101.0,105.0,7.0,·,·,·
CCN1CCN(Cc2ccc(NC(=O)c3cc(NC(=O)c4ccno4)cc(OC)c3)cc2C(F)(F)F)CC1,27.3,76.0,111.0,6.0,·,·,·
Cc1cc2cc(CNC(=O)Cc3ccc([N+](=O)[O-])cc3)ccc2n1C,-4.6,92.0,88.0,-9.0,·,·,·
Cc1ccc(NC(=O)CCC(=O)OCC(=O)c2ccc(Oc3ccc([N+](=O)[O-])cc3)cc2)c(C)c1,-1.2,101.0,97.0,3.0,·,·,·
O=[N+]([O-])c1ccccc1N/N=C/c1c[nH]c2ccccc12,-70.7,110.0,111.0,4.0,·,·,·
COc1ccc(C(=O)N2CCc3ccccc32)cc1,6.2,122.0*,100.0,5.0,99.0,-6.0,98.0
COc1ccccc1C(=O)NC1CCN(C(=S)NCCc2ccccc2)CC1,2.8,100.0,106.0,-6.0,·,·,·
COc1ccc2sc(N(CCCN(C)C)C(=O)c3ccc(C(=O)c4ccccc4)cc3)nc2c1,17.8,·,·,·,·,·,·
